About 83,000 compounds went through this panel and 20% of them were active in at least one assay; those are over-represented in the sample as a whole.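 Single-concentration screen, 48 h exposure, 96-well plates. Endpoint: percent growth. Below 10 = active.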 Activity calls are given as the source filed them.

For the test, the system named is HL-60(TB) leukemia. The test can be described thus: NCI-60 one-dose screen, 48 h (100 = growth as untreated, 0 = no growth, -100 = all killed). The settings on record: 10 µM unless noted. How it is done:
Growth inhibition of the HL-60(TB) human tumor cell line is measured as a screen for anti-cancer activity. Cells are grown in 96 well plates and exposed to the test compound for 48 hours. Compounds are tested at a single concentration, which is 10^-5 M for most compounds. The reported endpoint is percent growth (GI% or GIPRCNT), where numbers from 0 - 100% represent growth inhibition, and numbers from -100% - 0 represent cell death. For example, a value of 40 represents 60% growth inhibition. A value of 0 means no net growth occurred over the course of the experiment. A value of -40 indicates 40% of cells at the beginning of the experiment died by the end of the experiment. A value of -100 means all cells are dead at the end of the experiment.
NCI-60 Human Tumor Cell Lines Screen was performed using the standard one-dose NCI protocol, which is described in more detail at https://dtp.cancer.gov/discovery_development/nci-60/default.htm.
Compounds with GIPRCNT values below 10 were considered active. Activity score was based on GIPRCNT using the following formula: […]
Score is 0 for GIPRCNT values of 100 or above, 50 for GIPRCNT values of 0, and 100 for GIPRCNT values of -100.
Take `CCN1CCN(Cc2ccc(NC(=O)c3cccc(-n4cc(-c5ccc(NC(C)=O)nc5)nn4)c3)cc2C(F)(F)F)CC1`: the growth is 65.4% (inactive).

On to `Nc1nc(-c2ccccc2)c(N=Nc2ccc(Cl)cc2[N+](=O)[O-])s1`, for which the growth is 83.8% (inactive).

Consider `Cn1cc(-c2nnc(N)nc2-c2c[nH]c3ccccc23)c2cc(Br)cnc21`, for which the growth was 13.6% (inactive).

Consider `CCC(C)(C)c1ccc(OCCCCN2CCN(c3ccncc3)CC2)cc1`, for which the growth was -57.7% (active).

For `CS(=O)(=O)Nc1ccc(-c2ccc3c(c2)ncn3-c2ccc(NC(=O)Nc3ccc(Cl)c(C(F)(F)F)c3)cc2)cc1`, the growth was -42.4% (active).

As to `COc1ccc2c(c1)C(=O)N(C)C2C1c2c(cc3c(c2OC)OCO3)CCN1C` (stereo not given), the growth is -6.5% (active).

On to `O=c1cc(-c2ccccc2)oc2cc(OCCCCNCc3ccccc3)cc(O)c12`, for which the growth is -65.6% (active).

Consider `C=C1CC[C@@H]2[C@]3(C)COC(c4cn[nH]c4-c4ccccc4)O[C@@H]3CC[C@@]2(C)[C@@H]1C/C=C1/C(=O)OCC1O` (stereo not given in full), for which the growth was 8.64% (active).

As for `C/C(=N\N=C1/C(=O)Nc2ccccc21)c1ccc2c(c1)Nc1ccccc1S2`, the growth is 63.6% (inactive).

`O=C(c1ccc(Cl)cc1)C1[C@H](c2ccccc2Cl)[C@@H](c2ccccc2)NC12C(=O)Nc1ccccc12` (stereo not given in full): the growth is -35.1% (active).

For `CC(=C\C(=O)Oc1ccc2c3c1OC1C(O)CCC4(O)C(C2)N(CC2CCC2)CCC314)/C=C1\CCCc2ccccc21` (stereo not given), the growth is 17.9% (inactive).

For `N#CCc1nnc(NC(=O)c2ccc(-n3c(=O)[nH]c4ccccc4c3=O)cc2)s1`, the growth is 86% (inactive).

As to `O=c1[nH]c2ccccc2cc1CSc1ccccc1Nc1nccc(-c2ccc3c(c2)OCO3)n1`, the growth is 98% (inactive).

For `COc1ccc(NC(=O)CSc2nnc(-c3ccc4nc(-c5ccc(Cl)cc5)[nH]c4c3)o2)cc1`, the growth is 63% (inactive).

In the case of `CCOc1ccc(/C=N/NC(=O)Cn2nc(Cc3ccc([N+](=O)[O-])cc3)c3onc(C)c3c2=O)cc1`, the growth was 81.5% (inactive).

In the case of `CN(C)c1nc(NCCNS(=O)(=O)c2ccc(C(=O)/C=C/c3ccc(F)cc3)cc2)nc(N2CCOCC2)n1`, the growth is -20.3% (active).

Take `O=C(CN1CCN(c2ncnc3c2cnn3-c2ccccc2)CC1)Nc1nncs1`: the growth was -45.5% (active).

Consider `CC(=O)c1cccc(NC(=O)CCC(=O)NS(=O)(=O)c2ccc(C)cc2)c1`, for which the growth is 107% (inactive).

For the compound `COc1ccc(C(=O)/C=C/c2ccc(OCc3ccc(F)cc3)c(OC)c2)cc1OC`, the growth was -5.63% (active).

In the case of `CO[C@@H]1CSSC1Cn1nc(-c2ccc(Oc3ccccc3)cc2)c2c(N)ncnc21` (stereo not given in full), the growth is 13.3% (inactive).

On to `Cc1cccc(/C=C/c2ccc(NC(=S)NCCCCN(C)C)cc2)c1`, for which the growth is -37.7% (active).

For the compound `Cc1ccccc1[C@H]1C(C(=O)c2ccc(Cl)cc2)C2(N[C@@H]1c1ccccc1)C(=O)Nc1ccccc12` (stereo not given in full), the growth is -18.1% (active).

As for `Cc1cc(C)c2[nH]c(=O)c(C(c3nnnn3Cc3ccc4c(c3)OCO4)N3CCN(C)CC3)cc2c1` (stereo not given), the growth is 129% (inactive).

Take `COc1ccc2c(c1)c(/C=N/Nc1ccc3ccccc3n1)cn2C`: the growth is -57.7% (active).

`COc1ccc(/C=C/c2nc3ccccc3n3c(-c4ccc(Cl)cc4)nnc23)cc1`: the growth is 71.8% (inactive).

For the compound `CCOC(=O)COc1c(OC)c(OC)cc2oc(-c3cccc(C(=O)Nc4ccc(Cl)cc4)c3)cc(=O)c12`, the growth is 97.6% (inactive).

For `Cc1ccc(Cl)cc1NC(=O)N/C(N)=N/c1nc2ccccc2s1`, the growth is -44.9% (active).

On to `Cc1cc(=O)oc2cc(OCC(O)CNN3C(=O)c4cccc5c(N6CCN(C)CC6)ccc(c45)C3=O)ccc12` (stereo not given), for which the growth was 113% (inactive).

As to `O=C(O)CCCCCCCCCCN1C(=O)/C(=C/c2cnc(-c3ccccc3)s2)SC1=S`, the growth was 63.6% (inactive).

`O=C(N/N=C/c1ccc(Br)o1)c1[nH]c2ccc(Br)cc2c1-c1ccccc1`: the growth is -48.7% (active).

Regarding `C=C(c1ccc(OC)c(N)c1)c1cc(C)nc2ccccc12`, the growth is -22.8% (active).

For `CCCCC[C@@H]1C/C=C(\C)[C@@H](O)C(C)(C)C(=O)[C@@H](C)/C=C(\C)[C@@H]2C[C@H](O)C[C@](O)(CC(=O)O1)O2`, the growth was 11.8% (inactive).

`O=C1/C(=C/c2cnc(-c3ccccc3)s2)SC(=S)N1Cc1ccc2c(c1)OCO2`: the growth was 69% (inactive).

Consider `COc1ccc(-c2ccnc(SCc3cc4ccccc4[nH]c3=O)n2)cc1`, for which the growth is 34.1% (inactive).

Regarding `c1n[nH]cc1-c1nc2ccc3[nH]ncc3c2c2c1CC1(CC2)COC1`, the growth was 29.1% (inactive).

On to `O=c1c(-c2nc(-c3ccccc3)c(-c3ccccc3)[nH]2)coc2ccc(F)cc12`, for which the growth was 54.3% (inactive).

Take `O=C(CSc1ccc(-c2ccc(Cl)cc2)nn1)Nc1ccc(Cl)c(C(F)(F)F)c1`: the growth is 32.7% (inactive).

`O=C(Nc1ccc(-c2ccc3c(c2)NC(=O)/C3=C\c2ccc[nH]2)cc1)Nc1cccc(Cl)c1`: the growth was 10.6% (inactive).

As for `COc1cc(CNC(=O)C[C@H](C)CCC=C(C)C)ccc1OCc1cn(-c2ccc(Br)cc2)nn1`, the growth is 88.4% (inactive).

`O=C(/C=C/c1ccco1)c1nc2ccccc2n1Cc1ccc(Br)cc1`: the growth is 16% (inactive).

The values above are taken from PubChem BioAssay (NCI).
